This excerpt belongs to a sample that is enriched for hits.
Vaccinia stage = Vaccinia orthopox stage-specific inhibition; Vaccinia-infected cells, mCherry/Venus stage reporter fluorescence; active compounds read low; activity change (mCherry), % (concentration not given with the values); 89,000 compounds, 0.01% hits; in the data active = activity change below about -37%, passing the limit was not always enough; tested in A549 cells
Active calls of the source: *.

SMILES	Vaccinia stage
CN(C)C(=O)c1ccc(-c2cccc(-c3nc(C(=O)NC4CCCCC4)cc4c3[C@@H](CCO)N([S@](=O)C(C)(C)C)C4)c2)cc1	-51.0*
Cc1ccc(S(=O)(=O)Nc2ccc3c(c2)C(=O)N([C@H](C)CO)C[C@@H](C)[C@@H](CN(C)C(=O)Nc2ccc4c(c2)OCO4)OCCCC[C@H](C)O3)cc1	-6.2
COCC(=O)Nc1ccc2c(c1)OC[C@@H](C)N(Cc1ccccc1F)C[C@H](C)[C@H](OC)CN(C)C2=O	-14.0
CN(C)C(=O)c1ccc(-c2cccc(-c3nc(C(=O)NC4CCCC4)cc4c3[C@H](CCO)N([S@@](=O)C(C)(C)C)C4)c2)cc1	-36.5*
C[C@H](CO)N1C[C@H](C)[C@H](CN(C)C(=O)C2CCC2)Oc2cc(C#CC3CC3)ccc2S1(=O)=O	2.8
CN(C)C(=O)c1ccc(-c2cccc(-c3nc(C(=O)NC4CCC4)cc4c3[C@@H](CCO)N([S@](=O)C(C)(C)C)C4)c2)cc1	-10.6
C[C@@H]1CN([C@@H](C)CO)C(=O)c2cc(/C=C/c3ccccc3)cnc2O[C@@H]1CN(C)C(=O)c1cnccn1	12.4
CN1C(=O)c2cc(NC(=O)C3CC3)ccc2OC[C@@H]2O[C@H](CC(=O)NCc3ccccc3F)CC[C@H]21	26.3
O=C(C[C@H]1C[C@H]2c3cc(NC(=O)C4CCC4)ccc3O[C@H]2[C@@H](CO)O1)NCc1cccnc1	17.3
COc1ccccc1NC(=O)N[C@H]1CC[C@H](CC(=O)N2CCC(Cc3ccccc3)CC2)O[C@@H]1CO	-12.7
C[C@H]1CCCCO[C@@H](CN(C)C(=O)c2ccccc2)[C@@H](C)CN([C@@H](C)CO)C(=O)c2cc(NC(=O)CCC(F)(F)F)ccc2O1	3.7
CC(=O)N1[C@@H]2c3cccc(=O)n3C[C@@H]2[C@@H](CO)[C@@H]1C(=O)NCc1ccccc1	12.2
O=C(C[C@H]1C[C@@H]2c3cc(NC(=O)C4CCC4)ccc3O[C@@H]2[C@@H](CO)O1)NCCc1ccccc1	-17.1
CN(C)C(=O)c1ccc(-c2cccc(-c3nc(C(=O)NCc4ccccc4)cc4c3[C@@H](CCO)N([S@](=O)C(C)(C)C)C4)c2)cc1	-14.7
CN(C)C(=O)c1ccc(-c2cccc(-c3nc(C(=O)NCc4ccccc4)cc4c3[C@H](CCO)N([S@@](=O)C(C)(C)C)C4)c2)cc1	-23.5
COc1ccccc1C(=O)Nc1ccc2c(c1)OC[C@@H](C)N(C)C[C@H](C)[C@@H](OC)CN(C)C2=O	-8.9
CN(C)C(=O)c1ccc(-c2cccc(-c3nc(C(=O)NC4CCCC4)cc4c3[C@@H](CCO)N([S@](=O)C(C)(C)C)C4)c2)cc1	-17.0
O=C(Nc1ccc(Cl)c(Cl)c1)N[C@H]1CC[C@H](CCn2cc(C3CCCCC3)nn2)O[C@@H]1CO	-13.5

From PubChem BioAssay
